Assays:
[1] = molecular target: Tyrosine-protein kinase SYK (Homo sapiens) (UniProt P43405); details: at 1 µM
[2] = molecular target: T1, Tyrosine-protein kinase Tec (Homo sapiens) (UniProt P42680); details: at 0.1 µM
T1 sequence (whole entry): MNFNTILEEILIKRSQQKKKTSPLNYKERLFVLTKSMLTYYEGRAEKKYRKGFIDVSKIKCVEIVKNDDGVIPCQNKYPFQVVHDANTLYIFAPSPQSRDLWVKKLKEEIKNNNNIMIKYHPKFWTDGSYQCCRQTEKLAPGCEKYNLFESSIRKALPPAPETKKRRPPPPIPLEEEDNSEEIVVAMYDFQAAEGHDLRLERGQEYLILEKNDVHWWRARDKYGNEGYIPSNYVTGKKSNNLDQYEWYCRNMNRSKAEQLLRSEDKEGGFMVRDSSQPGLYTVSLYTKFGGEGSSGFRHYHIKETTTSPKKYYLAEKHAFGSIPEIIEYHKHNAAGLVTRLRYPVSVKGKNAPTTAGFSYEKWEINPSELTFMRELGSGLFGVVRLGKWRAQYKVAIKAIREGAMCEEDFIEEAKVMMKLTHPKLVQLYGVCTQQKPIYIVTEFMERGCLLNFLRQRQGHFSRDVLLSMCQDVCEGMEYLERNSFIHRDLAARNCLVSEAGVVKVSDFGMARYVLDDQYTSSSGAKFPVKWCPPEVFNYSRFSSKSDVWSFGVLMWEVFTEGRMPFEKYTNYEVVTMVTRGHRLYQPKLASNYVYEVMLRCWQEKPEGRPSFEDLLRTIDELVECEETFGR

[3] = molecular target: T1, Tyrosine-protein kinase Tec (Homo sapiens); details: at 1 µM
[4] = molecular target: Angiopoietin-1 receptor (Homo sapiens) (UniProt Q02763); details: at 0.1 µM
Angiopoietin-1 receptor (Homo sapiens), sequence (Q02763 whole entry): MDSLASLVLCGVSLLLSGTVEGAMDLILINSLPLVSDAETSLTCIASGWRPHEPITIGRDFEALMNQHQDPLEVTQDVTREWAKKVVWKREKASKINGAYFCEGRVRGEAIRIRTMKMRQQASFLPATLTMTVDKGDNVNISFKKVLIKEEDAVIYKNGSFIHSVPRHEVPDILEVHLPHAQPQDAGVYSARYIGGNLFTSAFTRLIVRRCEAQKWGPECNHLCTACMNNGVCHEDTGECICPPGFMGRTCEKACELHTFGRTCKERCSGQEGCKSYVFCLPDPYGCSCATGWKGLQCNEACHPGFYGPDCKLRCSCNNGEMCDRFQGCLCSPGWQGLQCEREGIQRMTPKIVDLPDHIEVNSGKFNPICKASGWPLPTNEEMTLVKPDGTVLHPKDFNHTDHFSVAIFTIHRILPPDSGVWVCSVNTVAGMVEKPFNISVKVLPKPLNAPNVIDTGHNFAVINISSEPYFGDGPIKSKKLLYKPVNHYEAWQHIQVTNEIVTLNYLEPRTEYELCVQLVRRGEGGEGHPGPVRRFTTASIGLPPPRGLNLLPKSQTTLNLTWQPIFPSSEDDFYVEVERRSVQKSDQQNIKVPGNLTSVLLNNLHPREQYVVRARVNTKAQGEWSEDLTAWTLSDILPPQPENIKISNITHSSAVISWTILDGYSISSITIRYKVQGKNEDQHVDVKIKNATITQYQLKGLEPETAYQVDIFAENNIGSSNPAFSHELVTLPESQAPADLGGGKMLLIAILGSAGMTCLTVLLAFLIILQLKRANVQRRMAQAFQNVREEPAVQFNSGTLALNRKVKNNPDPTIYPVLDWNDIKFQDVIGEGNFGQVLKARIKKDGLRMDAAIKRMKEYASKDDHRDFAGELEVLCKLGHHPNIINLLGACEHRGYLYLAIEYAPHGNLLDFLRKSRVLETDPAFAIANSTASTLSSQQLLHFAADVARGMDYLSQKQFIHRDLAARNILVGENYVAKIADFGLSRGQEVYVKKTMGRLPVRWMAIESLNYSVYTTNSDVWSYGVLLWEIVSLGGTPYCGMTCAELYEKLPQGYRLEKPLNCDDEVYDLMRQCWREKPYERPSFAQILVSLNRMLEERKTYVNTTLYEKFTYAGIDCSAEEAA

[5] = molecular target: Angiopoietin-1 receptor (Homo sapiens) (UniProt Q02763); details: at 1 µM
[6] = molecular target: T2, Non-receptor tyrosine-protein kinase TNK1 (Homo sapiens) (UniProt Q13470); details: at 0.1 µM
T2 sequence (whole entry): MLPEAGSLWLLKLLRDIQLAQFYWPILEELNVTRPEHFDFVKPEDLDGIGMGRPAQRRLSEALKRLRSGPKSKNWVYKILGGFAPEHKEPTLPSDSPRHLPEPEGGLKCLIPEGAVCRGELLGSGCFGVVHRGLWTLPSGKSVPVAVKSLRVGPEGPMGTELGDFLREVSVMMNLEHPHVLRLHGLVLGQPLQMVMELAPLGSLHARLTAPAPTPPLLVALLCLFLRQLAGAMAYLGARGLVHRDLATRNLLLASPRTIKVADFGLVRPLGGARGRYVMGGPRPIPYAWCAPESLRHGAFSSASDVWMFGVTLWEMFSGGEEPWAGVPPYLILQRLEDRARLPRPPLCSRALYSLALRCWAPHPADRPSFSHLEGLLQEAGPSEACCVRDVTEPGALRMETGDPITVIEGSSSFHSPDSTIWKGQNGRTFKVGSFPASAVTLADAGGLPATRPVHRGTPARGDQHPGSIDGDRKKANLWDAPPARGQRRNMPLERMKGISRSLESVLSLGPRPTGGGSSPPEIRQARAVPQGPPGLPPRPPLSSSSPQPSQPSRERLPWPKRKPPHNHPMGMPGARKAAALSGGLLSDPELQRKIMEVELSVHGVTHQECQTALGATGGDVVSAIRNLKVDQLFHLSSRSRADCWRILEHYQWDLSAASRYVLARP

[7] = molecular target: T2, Non-receptor tyrosine-protein kinase TNK1 (Homo sapiens); details: at 1 µM
[8] = molecular target: Activated CDC42 kinase 1 (Homo sapiens) (UniProt Q07912); details: at 0.1 µM
Activated CDC42 kinase 1 (Homo sapiens), sequence (Q07912 whole entry, looked up): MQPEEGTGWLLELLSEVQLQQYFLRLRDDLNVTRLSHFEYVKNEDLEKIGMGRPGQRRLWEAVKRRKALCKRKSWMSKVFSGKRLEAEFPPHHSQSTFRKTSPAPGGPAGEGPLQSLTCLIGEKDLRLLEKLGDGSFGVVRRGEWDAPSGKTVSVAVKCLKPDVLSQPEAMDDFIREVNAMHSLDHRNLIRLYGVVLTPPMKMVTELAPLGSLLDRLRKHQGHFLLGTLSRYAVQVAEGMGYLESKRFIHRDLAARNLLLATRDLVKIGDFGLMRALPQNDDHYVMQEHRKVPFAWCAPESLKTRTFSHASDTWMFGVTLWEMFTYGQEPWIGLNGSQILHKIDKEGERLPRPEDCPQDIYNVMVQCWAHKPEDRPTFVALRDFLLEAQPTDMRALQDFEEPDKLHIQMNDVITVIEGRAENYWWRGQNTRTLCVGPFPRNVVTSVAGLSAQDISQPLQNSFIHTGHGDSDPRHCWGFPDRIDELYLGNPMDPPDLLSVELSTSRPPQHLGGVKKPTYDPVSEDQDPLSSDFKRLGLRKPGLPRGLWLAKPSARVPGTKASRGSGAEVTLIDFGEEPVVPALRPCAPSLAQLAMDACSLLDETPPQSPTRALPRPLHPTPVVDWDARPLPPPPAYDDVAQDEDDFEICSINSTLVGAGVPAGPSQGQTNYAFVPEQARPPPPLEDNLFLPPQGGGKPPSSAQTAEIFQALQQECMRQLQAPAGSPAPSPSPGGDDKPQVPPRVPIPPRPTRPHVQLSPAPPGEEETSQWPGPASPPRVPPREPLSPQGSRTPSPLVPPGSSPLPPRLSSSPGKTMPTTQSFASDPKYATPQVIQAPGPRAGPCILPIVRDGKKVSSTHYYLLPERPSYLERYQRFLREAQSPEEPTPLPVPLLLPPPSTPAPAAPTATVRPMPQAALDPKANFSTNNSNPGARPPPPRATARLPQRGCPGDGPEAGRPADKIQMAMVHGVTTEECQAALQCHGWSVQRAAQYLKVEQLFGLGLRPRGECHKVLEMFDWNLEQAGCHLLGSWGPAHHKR

[9] = molecular target: Activated CDC42 kinase 1 (Homo sapiens) (UniProt Q07912); details: at 1 µM
[10] = molecular target: High affinity nerve growth factor receptor (Homo sapiens) (UniProt P04629); details: at 0.1 µM
High affinity nerve growth factor receptor (Homo sapiens), sequence (P04629 33-796 limits assumed): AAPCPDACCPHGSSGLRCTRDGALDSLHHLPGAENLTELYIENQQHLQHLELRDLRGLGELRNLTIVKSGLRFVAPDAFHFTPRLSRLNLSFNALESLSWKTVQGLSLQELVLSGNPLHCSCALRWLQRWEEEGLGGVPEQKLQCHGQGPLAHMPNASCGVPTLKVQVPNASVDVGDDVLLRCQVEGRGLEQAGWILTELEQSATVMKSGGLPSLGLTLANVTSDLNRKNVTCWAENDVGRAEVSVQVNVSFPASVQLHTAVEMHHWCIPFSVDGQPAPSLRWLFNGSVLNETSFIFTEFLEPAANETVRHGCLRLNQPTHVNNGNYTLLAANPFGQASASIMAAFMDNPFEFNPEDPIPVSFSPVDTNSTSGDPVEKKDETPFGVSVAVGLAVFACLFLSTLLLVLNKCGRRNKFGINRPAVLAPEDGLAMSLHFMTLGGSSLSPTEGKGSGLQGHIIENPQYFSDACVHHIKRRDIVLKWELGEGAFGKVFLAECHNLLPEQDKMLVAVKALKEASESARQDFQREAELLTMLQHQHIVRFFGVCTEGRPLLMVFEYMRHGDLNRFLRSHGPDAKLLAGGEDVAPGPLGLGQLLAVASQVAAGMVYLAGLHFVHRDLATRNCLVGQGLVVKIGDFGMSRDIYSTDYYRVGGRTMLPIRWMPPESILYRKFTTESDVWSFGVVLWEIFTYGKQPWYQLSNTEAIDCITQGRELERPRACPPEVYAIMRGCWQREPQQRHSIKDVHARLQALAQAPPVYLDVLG

[11] = molecular target: High affinity nerve growth factor receptor (Homo sapiens) (UniProt P04629); details: at 1 µM
[12] = molecular target: BDNF/NT-3 growth factors receptor (Homo sapiens) (UniProt Q16620); details: at 0.1 µM
BDNF/NT-3 growth factors receptor (Homo sapiens), sequence (Q16620 32-822 limits assumed): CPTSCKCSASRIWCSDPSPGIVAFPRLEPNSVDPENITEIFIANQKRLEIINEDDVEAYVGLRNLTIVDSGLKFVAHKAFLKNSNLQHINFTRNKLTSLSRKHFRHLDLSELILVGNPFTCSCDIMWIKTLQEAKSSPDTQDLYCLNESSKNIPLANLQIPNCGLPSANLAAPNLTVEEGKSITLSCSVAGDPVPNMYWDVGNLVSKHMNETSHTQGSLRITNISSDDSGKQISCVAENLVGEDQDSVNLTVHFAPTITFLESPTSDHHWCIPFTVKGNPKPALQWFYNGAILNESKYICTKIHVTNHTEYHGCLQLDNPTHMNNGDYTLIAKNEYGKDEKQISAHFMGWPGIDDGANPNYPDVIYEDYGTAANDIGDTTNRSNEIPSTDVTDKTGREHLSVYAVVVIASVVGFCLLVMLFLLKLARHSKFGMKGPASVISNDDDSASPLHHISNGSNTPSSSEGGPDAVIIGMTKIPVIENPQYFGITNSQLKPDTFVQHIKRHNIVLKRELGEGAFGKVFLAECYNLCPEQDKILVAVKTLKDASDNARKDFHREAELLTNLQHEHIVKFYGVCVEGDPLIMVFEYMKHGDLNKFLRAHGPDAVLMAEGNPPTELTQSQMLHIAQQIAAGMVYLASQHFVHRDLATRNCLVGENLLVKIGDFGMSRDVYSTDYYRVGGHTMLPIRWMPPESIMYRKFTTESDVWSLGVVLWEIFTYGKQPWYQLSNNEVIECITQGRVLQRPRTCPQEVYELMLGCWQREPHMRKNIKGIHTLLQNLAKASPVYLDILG

[13] = molecular target: BDNF/NT-3 growth factors receptor (Homo sapiens) (UniProt Q16620); details: at 1 µM
[14] = molecular target: NT-3 growth factor receptor (Homo sapiens) (UniProt Q16288); details: at 0.1 µM
[15] = molecular target: NT-3 growth factor receptor (Homo sapiens) (UniProt Q16288); details: at 1 µM
[16] = molecular target: T3, Tyrosine-protein kinase TXK (Homo sapiens) (UniProt P42681); details: at 0.1 µM
T3 sequence (whole entry): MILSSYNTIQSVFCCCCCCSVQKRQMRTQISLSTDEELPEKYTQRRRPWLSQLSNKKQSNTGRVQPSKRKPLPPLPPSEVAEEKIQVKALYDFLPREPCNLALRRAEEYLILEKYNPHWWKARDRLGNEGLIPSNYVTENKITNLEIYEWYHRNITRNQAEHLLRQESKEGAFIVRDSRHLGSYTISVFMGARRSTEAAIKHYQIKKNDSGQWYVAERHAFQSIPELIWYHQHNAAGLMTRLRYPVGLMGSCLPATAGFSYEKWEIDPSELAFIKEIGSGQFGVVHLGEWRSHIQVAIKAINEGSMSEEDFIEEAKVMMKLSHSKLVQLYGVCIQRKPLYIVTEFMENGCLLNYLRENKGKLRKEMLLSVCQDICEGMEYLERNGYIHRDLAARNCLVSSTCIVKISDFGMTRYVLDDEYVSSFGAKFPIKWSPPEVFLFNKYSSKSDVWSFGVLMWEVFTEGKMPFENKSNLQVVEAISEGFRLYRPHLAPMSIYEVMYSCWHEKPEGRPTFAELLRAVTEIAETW

[17] = molecular target: T3, Tyrosine-protein kinase TXK (Homo sapiens); details: at 1 µM
[18] = molecular target: Non-receptor tyrosine-protein kinase TYK2 (Homo sapiens) (UniProt P29597); details: at 0.1 µM;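 note: each value is a mean of the inhibition readings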
Non-receptor tyrosine-protein kinase TYK2 (Homo sapiens), sequence (P29597 whole entry): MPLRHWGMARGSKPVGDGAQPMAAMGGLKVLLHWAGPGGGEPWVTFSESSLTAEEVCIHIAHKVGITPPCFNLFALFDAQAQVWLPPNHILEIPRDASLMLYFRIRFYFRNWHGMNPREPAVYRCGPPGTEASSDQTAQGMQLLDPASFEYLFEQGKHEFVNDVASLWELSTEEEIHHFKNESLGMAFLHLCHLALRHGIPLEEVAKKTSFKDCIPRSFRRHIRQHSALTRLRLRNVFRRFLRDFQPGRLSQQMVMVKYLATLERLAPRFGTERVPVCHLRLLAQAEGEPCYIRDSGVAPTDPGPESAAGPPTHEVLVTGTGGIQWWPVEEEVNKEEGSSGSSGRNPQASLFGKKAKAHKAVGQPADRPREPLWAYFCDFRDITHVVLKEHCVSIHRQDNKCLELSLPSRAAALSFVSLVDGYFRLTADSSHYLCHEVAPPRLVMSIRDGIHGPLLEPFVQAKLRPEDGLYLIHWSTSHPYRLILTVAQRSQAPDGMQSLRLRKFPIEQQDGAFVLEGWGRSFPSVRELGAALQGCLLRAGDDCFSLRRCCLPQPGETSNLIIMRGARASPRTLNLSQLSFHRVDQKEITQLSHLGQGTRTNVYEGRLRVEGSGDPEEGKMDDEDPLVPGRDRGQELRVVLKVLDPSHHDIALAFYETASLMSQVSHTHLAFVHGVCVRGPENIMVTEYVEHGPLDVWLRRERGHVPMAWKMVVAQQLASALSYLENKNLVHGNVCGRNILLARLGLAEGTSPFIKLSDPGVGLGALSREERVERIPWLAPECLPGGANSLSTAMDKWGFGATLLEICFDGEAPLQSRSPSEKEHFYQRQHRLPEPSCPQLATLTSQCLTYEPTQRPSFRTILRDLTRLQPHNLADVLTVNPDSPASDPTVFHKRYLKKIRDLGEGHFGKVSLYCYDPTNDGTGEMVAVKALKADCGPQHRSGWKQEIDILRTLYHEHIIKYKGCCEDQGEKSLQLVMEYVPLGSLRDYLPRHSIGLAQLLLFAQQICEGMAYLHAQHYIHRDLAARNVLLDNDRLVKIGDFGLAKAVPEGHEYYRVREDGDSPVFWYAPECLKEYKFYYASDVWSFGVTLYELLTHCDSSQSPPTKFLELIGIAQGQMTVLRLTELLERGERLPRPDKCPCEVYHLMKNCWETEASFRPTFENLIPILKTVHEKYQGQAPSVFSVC

[19] = molecular target: T4, Dual specificity protein kinase TTK (Homo sapiens) (UniProt P33981); details: at 1 µM;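 note: reported figures are mean TTK inhibition at 1 µM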
T4 sequence (whole entry): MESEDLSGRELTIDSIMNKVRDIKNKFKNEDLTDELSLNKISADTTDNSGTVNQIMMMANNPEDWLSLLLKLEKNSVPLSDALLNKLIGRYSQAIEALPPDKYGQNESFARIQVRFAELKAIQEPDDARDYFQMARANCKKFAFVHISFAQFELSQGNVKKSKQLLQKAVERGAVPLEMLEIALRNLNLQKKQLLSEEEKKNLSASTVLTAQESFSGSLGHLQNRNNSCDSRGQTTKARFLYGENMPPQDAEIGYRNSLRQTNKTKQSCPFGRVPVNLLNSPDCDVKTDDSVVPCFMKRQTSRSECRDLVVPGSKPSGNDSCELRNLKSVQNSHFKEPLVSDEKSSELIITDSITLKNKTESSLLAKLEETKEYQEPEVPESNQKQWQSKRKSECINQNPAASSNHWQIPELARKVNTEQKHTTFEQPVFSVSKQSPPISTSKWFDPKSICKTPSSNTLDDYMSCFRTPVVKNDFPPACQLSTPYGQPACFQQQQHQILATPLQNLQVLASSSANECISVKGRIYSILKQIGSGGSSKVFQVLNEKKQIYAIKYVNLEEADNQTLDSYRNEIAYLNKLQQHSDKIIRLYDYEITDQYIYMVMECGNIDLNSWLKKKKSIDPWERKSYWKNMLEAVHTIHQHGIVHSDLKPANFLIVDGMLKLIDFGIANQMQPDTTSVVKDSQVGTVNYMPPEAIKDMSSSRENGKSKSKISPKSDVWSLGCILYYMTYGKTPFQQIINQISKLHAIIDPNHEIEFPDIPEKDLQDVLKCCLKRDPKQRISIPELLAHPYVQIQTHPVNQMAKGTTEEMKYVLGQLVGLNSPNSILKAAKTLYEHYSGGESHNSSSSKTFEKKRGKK

[20] = molecular target: T5, Aurora kinase A (Homo sapiens) (UniProt O14965); details: at 0.1 µM;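 note: each reported value is a mean percent inhibition of Aurora-A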
T5 sequence (whole entry): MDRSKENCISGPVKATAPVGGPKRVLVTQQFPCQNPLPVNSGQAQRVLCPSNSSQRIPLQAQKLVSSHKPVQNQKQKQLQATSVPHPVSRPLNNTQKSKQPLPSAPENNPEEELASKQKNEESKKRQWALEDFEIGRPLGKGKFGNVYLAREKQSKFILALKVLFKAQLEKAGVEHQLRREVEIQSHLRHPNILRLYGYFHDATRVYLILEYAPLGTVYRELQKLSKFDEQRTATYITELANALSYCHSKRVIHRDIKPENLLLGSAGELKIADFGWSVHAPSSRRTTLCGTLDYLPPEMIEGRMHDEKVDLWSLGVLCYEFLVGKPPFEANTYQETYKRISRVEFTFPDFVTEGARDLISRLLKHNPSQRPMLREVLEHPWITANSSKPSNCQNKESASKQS

Structure (SMILES)	inhibition [1]	inhibition [2]	inhibition [3]	inhibition [4]	inhibition [5]	inhibition [6]	inhibition [7]	inhibition [8]	inhibition [9]	inhibition [10]	inhibition [11]	inhibition [12]	inhibition [13]	inhibition [14]	inhibition [15]	inhibition [16]	inhibition [17]	inhibition [18]	inhibition [19]	inhibition [20]
CCn1c(-c2nonc2N)nc2c(C#CCN)ncc(OCCCN)c21	-0.1%	-2.6%	-1.5%	0.84%	-0.39%	2.24%	10.6%	-0.12%	0.81%	-3.88%	-4.23%	-0.67%	-1.3%	0.15%	2.14%	-1.46%	-3.71%	5.99%	-3.71%	-1.21%
Cc1cc(-c2ccco2)cc(C)c1/C=C/c1cncc(-c2nn[nH]n2)c1	-0.41%	-0.18%	4.27%	2.4%	5.27%	14.2%	75.2%	0.58%	3.5%	-2.1%	-4.92%	-0.9%	4.36%	-0.6%	5.53%	-0.29%	4.01%	0.06%	4.48%	3.01%
Nc1nonc1-c1nc2cnccc2n1C1CCCCC1	-0.01%	-0.6%	1.22%	1.78%	3.18%	-1.33%	20.8%	-1.67%	-1.55%	-1.55%	-1.13%	-1.42%	-0.84%	-0.5%	0.67%	-1.24%	-0.03%	4.5%	4.51%	-0.63%
CCn1c(-c2nonc2N)nc2c(C#CC(C)(C)O)ncc(OCC3CCNCC3)c21	-0.6%	-0.71%	0.43%	0.65%	3.85%	1.75%	10.6%	0.81%	1.2%	3.1%	2.62%	3.08%	1.98%	3.15%	3.69%	-1.16%	-1.53%	-1.24%	11.4%	-1.94%
COc1cc(C=NNc2ncnc3c2cnn3Cc2ccccc2)ccc1O	-4.26%	-0.99%	16.4%	3.65%	31.7%		-2.22%	-1.7%	0.03%	-2.9%	2.96%	0.74%	23.4%	0.17%	14%	1.55%	19.6%	3.47%	3.09%	2.88%
Fc1ccc(-c2ncn(C3CCNCC3)c2-c2ccnc(Oc3ccccc3)n2)cc1	0.47%	-3.67%	-1.69%	-0.49%	1.7%	0.27%	1.01%	-0.4%	0.06%	1.92%	1.69%	1.68%	2.74%	1.74%	1.25%	-5.33%	-2.78%	-1.8%	6.14%	-3.42%
COc1cccc(COc2cc(-n3cnc4ccccc43)sc2C(N)=O)c1	-4.12%	-0.82%	0.59%	-1.48%	3.47%	0.87%	12.1%	-0.46%	0.57%	-2.49%	-7.54%	-0.03%	-0.8%	-2.79%	-1.55%	-1.73%	2.43%	-1.93%	4.76%	2.16%

— ChEMBL document CHEMBL1961873, “Compounds: GSK PKIS; Assays: Nanosyn kinase panel” (2012)
